Screening results deposited in PubChem BioAssay by National Center for Advancing Translational Sciences (NCATS).
Hits are enriched below; roughly 19% of the tested compounds scored in any of these assays.
TDP1 cell CPT: DT40-hTDP1 cell growth loss with CPT. chicken DT40 Tdp1-/-;hTDP1 cells + 20 nM CPT, ATP luminescence, 48 h. Potency, µM (titrated, usually from 46.2 µM), inactives show at the top dose activity change, negative = growth inhibition, hits mostly inhibitors. hit rate 12% among 420,000. AID 686979; also: potency is read from the fitted curve at half-maximal effect; nearly all actives have a fitted effect of over 55% in size
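Chicken DT40 Tdp1-/- cells stably complemented with human TDP1 were seeded at 400 cells/well in medium containing 20 nM camptothecin, exposed to pin-transferred compounds, and grown at 37 °C for at least 48 hr. Viability was read as ATP luminescence.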
IL-1B inflam inh: blocks inflammasome-driven IL-1 beta release | THP-1 LPS/ATP IL-1B secretion, AlphaLISA, 16 h; hits give low values | activity change, % at 57.5 µM | hit rate 4.7% among 360,000; in the data active = activity change below about -50%; inconclusive = mostly about -30% to -49%
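THP-1 cells pretreated 1 hr with compounds (up to 57.5 uM final), then stimulated with LPS (250 ng/mL final) plus ATP (1.25 mM final); secreted IL-1B measured by AlphaLISA after 16 hr, decreased signal indicating inhibition.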
HT1080-NT tox: kills 2HG-producing HT-1080-NT fibrosarcoma cells. Potency, µM (doses to about 46.1 µM), without a hit: at the highest dose activity, negative = less viability, most hits filed as cytotoxic. HT-1080-NT fibrosarcoma viability, CellTiter-Glo ATP luminescence, 48 h. hit rate 1.6% among 360,000;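 also: NT is the 2HG producing partner of a matched IDH1 knockdown line; potency is read from the fitted curve at half-maximal effect; 0% = DMSO-treated cells and -100% = media-only wells without cells; nearly all actives have a fitted effect of over 55% in size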
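Viability of the 2HG-overproducing fibrosarcoma line after 48 hours of compound exposure at 37 degrees C was determined by luminescence with CellTiter-Glo, and concentration-effect curves were then fitted and categorized.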
DT40 TDP1 no CPT: qHTS for Inhibitors of human tyrosyl-DNA phosphodiesterase 1 (TDP1): qHTS in cells in absence of CPT; DT40 Tdp1-/- hTDP1 cells, no CPT, ATP luminescence, 48 h; Potency, µM (titrated, usually from 46.2 µM), without a hit: at the top dose activity change, negative = growth inhibition, hits mostly inhibitors; hit rate 15% among 420,000; AID 686978, 2013; also: potency is read from the fitted curve at half-maximal effect; nearly all actives have a fitted effect of over 55% in size
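Compound effects on proliferation are scored in DT40 Tdp1-/-;hTDP1 cells in the absence of CPT. ATP levels (CellTiter-Glo luminescence) are recorded after a ≥48 hr, 37 °C incubation.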
ELG1 repair inh: blocks ELG1-dependent DNA repair in HEK293T cells; HEK293T ELG1-luciferase reporter, luminescence, 16 h; DNA damage induced by 5-fluorouridine; hit rate 2.3% among 330,000; AID 504467; Potency, µM (doses to about 46.1 µM), for the others: at the top dose activity change, negative = inhibition, actives largely listed as inhibitors; also: potency is read from the fitted curve at half-maximal effect; nearly all actives have a fitted effect of over 55% in size
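Quantitative HTS, concentration-response format. 2,000 cells/well co-treated with 5-fluorouridine and compound, 16 hr in 5% CO2 at 37 °C; ONE-Glo luminescence read after 30 min.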
HT1080 IDH1KD tx: toxicity to HT-1080 IDH1 knockdown cells (counter line); HT-1080 IDH1 knockdown viability, ATP luminescence, 48 h; Potency, µM (titrated, usually from 46.1 µM), inactives show top-dose activity, negative = toxicity, usual class: cytotoxic; hit rate 2% among 360,000; AID 686971;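 also: potency is read from the fitted curve at half-maximal effect; 0% = DMSO wells and -100% = cell-free medium wells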
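IDH1KD HT-1080 cells, 750/well, RPMI + 5% FBS; compound pinned after 2 h settling; 48 h, 37 °C; CellTiter-Glo luminescence; % activity normalised to DMSO and no-cell wells; curves fitted, classed by r2 and efficacy.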
* marks the source's active call; other numbers are inactive results; ? = inconclusive; . = not tested or not shown. Unless noted, calls follow the shape of the dose curve; as a rule, active = well fitted curve in the direction sought with a large enough effect; inconclusive = small, poorly fitted or top-dose-only effect, or another doubt; inactive = no such curve, though single readings can be large; an effect the other way counts as inactive or inconclusive. Unless noted, % is scaled to controls: 0 for no effect and ±100 for the full control effect.

SMILES	TDP1 cell CPT	IL-1B inflam inh	HT1080-NT tox	DT40 TDP1 no CPT	ELG1 repair inh	HT1080 IDH1KD tx
COc1ccc(N(C(=O)c2cccnc2)S(=O)(=O)c2ccc(F)cc2)cc1	-27%	13	12%	?	3%	2%
O=C(/C=C/c1ccccc1)CCN1CCCCC1	1.2µM*	-90*	?	0.92µM*	.	?
Cn1cc([N+](=O)[O-])c(C(=O)Nc2cc(Oc3ccccc3)cc([N+](=O)[O-])c2)n1	-9%	-15	18µM*	-24%	?	6.5µM*
C#CCSc1nccc(-c2nn(-c3ccc(C)cc3)ccc2=O)n1	?	71	-8%	26µM*	9.2µM*	-23%
COC(=O)CCn1c(C)cc(C(=O)COc2ccccc2C(N)=O)c1C	21µM*	-99*	-18%	23µM*	-12%	?
CCN1CCN(c2cc(SC(C)C)nc(-c3ccc(OC)cc3)n2)CC1	23µM*	-82*	-18%	?	2%	-19%
COCCn1c(=O)[nH]c2cc(C(=O)NCCN3CCN(c4ccccc4)CC3)ccc2c1=O	-9%	54	-2%	-13%	-25%	0%
CCOc1ccc(C(=O)NCC(c2ccc(Cl)cc2)N2CCCCC2)cc1 (stereo unspecified)	7.3µM*	.	.	9.2µM*	.	.
O=C(COC(=O)/C=C/c1cn(-c2ccccc2)nc1-c1ccc2c(c1)OCCO2)NC1CCS(=O)(=O)C1 (stereo unspecified)	?	?	-6%	21µM*	18µM*	-7%
Cn1cc(C[C@H](NC(=O)OC(C)(C)C)C(=O)N[C@@H](CO)Cc2ccccc2)c2ccccc21	18µM*	-6	-7%	?	.	0%
CC(C)CN(C(=O)CSc1nc(-c2ccccc2)cn1N)c1c(N)n(Cc2ccccc2)c(=O)[nH]c1=O	-18%	-9	-2%	-17%	?	-5%
O=C(/C=C/c1ccc(S(=O)(=O)N2CCOCC2)cc1)Nc1cc(F)ccc1F	?	-55*	?	21µM*	?	-4%
O=C(C[n+]1cccc(NC(=O)c2ccccc2)c1)c1ccccc1	-1%	18	-1%	?	0%	0%
Cc1cc(NC(=O)CSc2nc(C(C)C)nc3sc(C)c(C)c23)no1	-26%	13	2%	-29%	3%	4%
C[C@H]1CN([C@@H](C)CO)C(=O)c2cc(Br)cnc2O[C@H]1CN(C)C(=O)c1ccccn1	9%	-23	-2%	5%	.	10%
Cc1oc(-c2cccc(Cl)c2)nc1CN1CCC(C(=O)NCCCN2CCN(c3ccccc3F)CC2)CC1	2.9µM*	.	.	3.7µM*	.	.
COc1cc(-c2nc(-c3cccc(C(F)(F)F)c3)no2)cc(OC)c1OC	?	1	7%	?	23µM*	0%
COc1cc(OC)cc(-c2nnc(NC(=O)Cc3ccc(F)cc3)o2)c1	1.5µM*	13	-13%	2.6µM*	14%	-4%
CCOCCCn1c(SCC(=O)Nc2ccc(F)cc2)nc2c(sc3ccccc32)c1=O	-30%	.	.	-18%	.	.
Cc1c(O)ccc(C(=O)CN2CCN(c3ccc(F)cc3)CC2)c1O	?	23	-1%	16µM*	0%	-8%
NCCCCCc1nnc(SCc2ccc(Cl)c(Cl)c2)o1	1%	10	5%	1%	1%	0%
O=C1C2C(c3ccccc3)CC=CC2[C@H](c2cccc([N+](=O)[O-])c2)N1Cc1ccccc1 (stereo partly specified)	16µM*	0	-9%	?	0%	-6%
